# PNC assembly inh: perinucleolar compartment assembly inhibition; PC3M PTB-GFP, PNC prevalence imaging, 16 h; hits give low values; activity change (PNC), negative = inhibition, % at 10 µM; 3.1% of 140,000 active; AID 2417;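 active = readout at or below -70, meaning at least 70% loss of cells showing the perinucleolar compartment, a nuclear body marking cancer cells; inconclusive = readout between -30 and a set limit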;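 also: plate controls were DMSO wells for no effect and camptothecin positive control wells for full effect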
#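 PC3M cells stably expressing PTB-GFP, 750–1000 cells/well, treated 16 h at 37 °C with compound (23 nl of library stock), in duplicate. After paraformaldehyde fixation and Hoechst stain, imaged at 20x; PNC prevalence scored by image analysis.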
# IMPase cell inh: cell-permeable inhibitors of inositol monophosphatase (IMPase). P97697. CHO-M1 cells, IP1 accumulation, HTRF TR-FRET ratio. inhibition (IP1 accumulation), % at 46.1 µM. 120,000 tested, under 10 active; active = well fitted curve in the direction sought with a large enough effect in the signal ratio, not every such curve was filed as active; inconclusive = small, poorly fitted or top-dose-only effect, or a change in a side signal; inactive = no such curve, though single readings can be large or run the other way; the % refers to the signal ratio;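 also: cells stimulated with carbachol in lithium chloride buffer; plate controls were DMSO basal wells for no effect and reference inhibitor wells for full effect; higher means more IMPase inhibition seen as more IP1 and lower FRET ratio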
#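 Elevated IP1 in lysates lowers TR-FRET signal (665/620 ratio and 620 channel reported). Cells were CHO-M1, given carbachol (50 uM as added) plus 50mM LiCl, pH 7.4, 30 min, 37C; compounds titrated up to 46 uM; AC50 by Hill equation.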
# 12-hLO inh: blocks human 12-lipoxygenase activity; P18054; purified 12-hLO, xylenol orange hydroperoxide absorbance; Potency, µM (doses to about 57.1 µM), inactives show at the top dose activity change, negative = inhibition, most hits filed as inhibitors; 0.12% of 150,000 active; AID 1452; also: potency is read from the fitted curve at half-maximal effect; nearly all actives have a fitted effect of over 55% in size
# Target sequence (P18054 whole entry, looked up): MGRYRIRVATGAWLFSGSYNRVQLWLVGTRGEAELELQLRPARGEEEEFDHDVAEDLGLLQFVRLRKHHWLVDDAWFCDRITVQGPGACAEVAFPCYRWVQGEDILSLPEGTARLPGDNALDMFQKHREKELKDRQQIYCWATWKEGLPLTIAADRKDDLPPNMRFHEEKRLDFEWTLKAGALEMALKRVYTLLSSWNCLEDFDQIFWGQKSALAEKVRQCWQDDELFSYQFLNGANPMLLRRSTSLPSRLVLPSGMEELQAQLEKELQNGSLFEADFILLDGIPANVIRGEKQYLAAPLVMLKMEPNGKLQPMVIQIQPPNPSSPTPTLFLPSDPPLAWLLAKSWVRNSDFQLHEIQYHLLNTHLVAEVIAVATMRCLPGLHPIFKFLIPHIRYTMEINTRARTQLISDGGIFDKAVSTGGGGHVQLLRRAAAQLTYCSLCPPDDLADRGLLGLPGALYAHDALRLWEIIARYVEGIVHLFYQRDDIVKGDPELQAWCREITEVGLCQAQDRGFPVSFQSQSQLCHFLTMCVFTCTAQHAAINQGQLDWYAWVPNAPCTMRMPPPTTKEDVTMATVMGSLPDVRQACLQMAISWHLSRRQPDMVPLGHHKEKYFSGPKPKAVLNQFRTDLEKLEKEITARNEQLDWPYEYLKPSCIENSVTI
#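 Xylenol orange chromogenic assay: hydroperoxide from 12hLO oxidises Fe(II), giving red-shifted Fe(III)-XO absorbance. Conditions: 150 nM enzyme, 40 uM arachidonic acid, 25 mM Hepes pH 7.0, 0.01% Triton X-100, 30 min, room temperature.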
# 15-hLO-2 inh: 15-hLO-2 (ALOX15B) enzyme inhibition | O15296 | purified 15hLO-2, xylenol orange hydroperoxide absorbance | Potency, µM (highest dose often 57.1 µM), inactives show top-dose activity change, negative = inhibition, most hits filed as inhibitors | 0.56% of 110,000 active | AID 881; also: potency is read from the fitted curve at half-maximal effect; nearly all actives have a fitted effect of over 60% in size
#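 Enzyme 50 nM, AA 45 uM, 25 mM Hepes pH 7.5 + 0.01% Triton X-100; cpd preinc 15 min RT, rxn 90 min RT; stop/detect with 200 uM XO + 300 uM Fe(II) in 50 mM H2SO4, 30 min; A573/A405.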
# Numbers without * were called inactive; u = inconclusive; x = not tested or not shown; [ ] = another dose, or the depositor's remark. Hits are enriched below; roughly 3% of the tested compounds scored in any of these assays. Unless noted, calls follow the shape of the dose curve; as a rule, active = well fitted curve in the direction sought with a large enough effect; inconclusive = small, poorly fitted or top-dose-only effect, or another doubt; inactive = no such curve, though single readings can be large; an effect the other way counts as inactive or inconclusive. Unless noted, % is scaled to controls: 0 for no effect and ±100 for the full control effect.
SMILES,PNC assembly inh,IMPase cell inh,12-hLO inh,15-hLO-2 inh
Cc1ccc(C)c(NC(=O)CNS(=O)(=O)c2ccccc2)c1,-80*,-11,-1%,3%
NC(=O)[C@@H]1CCCNc2c(I)cc([N+](=O)[O-])cc2C(=O)N[C@@H](CCC(=O)O)C(=O)N[C@@H](CO)C(=O)N1,21,x,-2%,x
CCCCn1c(CN2CCN(C(=O)c3ccco3)CC2)nc2c1c(=O)n(C)c(=O)n2C,-2,-7,0%,x
O=C(c1ccco1)N1CCC2(CCCN(Cc3ccccc3)C2)CC1,x,x,-3%,8%
O=Cc1ccsc1B(O)O,x,x,0%,-2%
COc1ccccc1C(=O)NNC(=S)NC(=O)c1ccco1,-2,2,3%,x
Cc1ccc(S(=O)(=O)NC2CCC(C(=O)O)CC2)cc1 (configuration not stated),-103*,3,3%,12%
O=C1C=C(NCCO)C(=O)c2cnccc21,x,x,-9%,u
O=C1C2CC=C(Cl)CC2C(=O)N1CN(Cc1ccco1)CN1C(=O)C2CC=C(Cl)CC2C1=O (configuration not stated),-96*,2,-16%,-6%
COC(=O)c1ccc(NC(CC(C)C)C(=O)OC)c([N+](=O)[O-])c1 (configuration not stated),-119*,7,-6%,x
CO[C@H]1OC[C@@]2(C)[C@@H]3C4=C(CN2C(=O)OC(C)(C)C)[C@H](C)[C@H](CO)[C@H](CO)[C@H]4CC[C@H]13,x,x,-5%,-5%
Cc1cc(NC(=O)CN2CC(C)OC(C)C2)n(-c2nc3ccccc3s2)n1 (configuration not stated),-99*,1,-1%,16%
CC(C)n1c(SCC(=O)Nc2nc3c(s2)CCCC3)nc2c1c(=O)n(C)c(=O)n2C,-100*,5,-1%,x
CCCc1cc(C(=O)N/N=C/c2ccc(C)o2)c2ccccc2n1,-1,5,-8%,u
CCSc1nnc([C@H](C)NC(=O)OC(C)(C)C)o1,4,-2,-3%,6%
CCC(=O)N(Cc1ccco1)c1nc(-c2ccc(OC)cc2)cs1,17,17,-7%,x
CCCc1cc(C(=O)N/N=C/c2ccc(CC)s2)c2ccccc2n1,59,3,5%,x
c1ccc(-c2ccccc2OCCCN2CCCC2)cc1,-107*,x,1%,x
O=c1c(-c2ccccc2)nc2cnc(Nc3ccccc3)nc2n1Cc1cccs1,x,x,x,0%
O=S(=O)(c1ccc2ccccc2c1)N1CCC(c2nc(-c3ccncc3)no2)CC1,-100*,-17,-9%,x
Cc1ccnc(NC(=O)C2CCC(CNc3c(N4CCCC4)c(=O)c3=O)CC2)c1 (configuration not stated),-19,-4,-5%,-3%
CCN1C(=O)/C(=C\N2CCCCCC2)SC1=S,14,22,-16%,-19%
Cc1cc(C(=O)N/N=C2\CCCc3ccccc32)c(C)o1,-113*,x,2%,x
O=C(NC(=S)Nc1ccccc1N1CCCCC1)c1ccc(-c2cccc([N+](=O)[O-])c2)o1,3,1,-3%,25µM*
N#CC1=C(N)Oc2cc(O)ccc2C1c1cccs1 (configuration not stated),-106*,10,-6%,-4%
SMILES,PNC assembly inh,IMPase cell inh,12-hLO inh,15-hLO-2 inh
CCN(CC)S(=O)(=O)c1cccc(NC(=O)COC(=O)CCC(=O)c2ccc(F)cc2)c1,-82*,x,-3%,x
COc1ccccc1N1CCN(C(=O)c2cc3c(=O)n(C)c4ccccc4c3n2C)CC1,-88*,5,-5%,0%
CCN(CC)S(=O)(=O)c1ccc(C)c(NC(=O)CN(C)C)c1,-84*,3,2%,x
CCOc1cc(C(=O)Nc2cccc3cccnc23)cc(OCC)c1OCC,x,15,x,x
CCC(=O)N1C(=O)CCN(C(C)=O)c2ccccc21,-94*,u,-2%,x
Cc1nc2ccccc2c(=O)n1NCc1cc(Br)cs1,-5,15,-10%,-2%
CN(C)c1ccc(/C=N/NC(=O)C(=O)/C=C2\NC3(CCCC3)Cc3ccccc32)cc1,-109*,x,-7%,x
CC1=CC(=O)C=CC1(C)C(Cl)Cl (configuration not stated),91,1,11%,0%
COc1ccccc1-c1cc(Nc2ccn[nH]2)ncn1,x,x,x,-5%
OCCNc1nc(Nc2ccccc2)nc(Nc2ccccc2)n1,2,-9,-4%,10%
CC(C)(C)c1ccc(C(=O)Nc2ccc(C=C(C#N)C#N)cc2)cc1,-134*,x,-5%,x
O=C1c2cccnc2C(=O)N1CO,8,-8,2%,-11%
CCCC(=O)N(c1ccc2oc3c(c2c1)CCCC3)S(=O)(=O)c1ccc(CC)cc1,x,3,x,x
CC(C)(C)NC(=O)CSc1nncn1NCc1c(Cl)cccc1Cl,-100*,8,-4%,x
O=C(Cn1cnc2c(nnn2Cc2ccccc2)c1=O)N1CCN(c2ccccc2)CC1,u,3,-4%,-3%
CCOC(=O)c1c2ccc(OCC(=O)N/N=C/c3ccc(C)cc3)cc2n2ccccc12,35,0,-5%,16µM*
COc1ccccc1NC(=O)NS(=O)(=O)c1ccc(C)cc1,-110*,9,-4%,-9%
COC(=O)Cn1c(C(=O)N(C)C)cc2c1C[C@H]1CN(C(=O)c3ccccc3)[C@@](Cc3ccc(OC)cc3)(C(=O)OC)[C@@H]21,x,x,-1%,-1%
Cc1ccc(-n2c(Cc3cccn3C)nnc2SCC(=O)Nc2nnc(C)s2)cc1,5,-16,-9%,-9%
Nc1cc(S(=O)(=O)C(F)(F)F)ccc1C(=O)O,-127*,4,-4%,0%
Cc1cc(C)n(CC(=O)N2c3ccccc3Sc3ccc(C(F)(F)F)cc32)n1,-113*,x,-1%,x
CCOC(=O)c1ccccc1NC(=O)c1cccnc1,u,-6,3%,x
O=c1cc(-c2cc(O)c(O)c(O)c2)oc2cc(O)cc(O)c12,x,x,-26%,13µM*
CCOc1ccc(/C=C/C(=O)Nc2sc3c(c2C(=O)OC)CCC3)cc1,x,-3,x,x
CCOc1cccc(=O)c2c(C)n(Cc3ccco3)c(C)c12,-100*,6,-25%,-20%
SMILES,PNC assembly inh,IMPase cell inh,12-hLO inh,15-hLO-2 inh
CN1CCN(c2ncnc3ccc(-c4cccc(C#N)c4)cc23)CC1,x,x,x,29%
CCCSc1ncc(Cl)c(C(=O)Nc2ccc(S(=O)(=O)N3CC(C)OC(C)C3)cc2)n1 (configuration not stated),8,5,-3%,0%
O=C(Nc1ccc(Cl)cc1F)c1ccccc1Br,-81*,x,-5%,x
CCS(=O)(=O)c1nn2c(N)c(/C=C3/C=CC(=O)C(OC)=C3)c(=O)nc2s1,-116*,x,-5%,x
NCCc1nnc(SCc2c(F)cccc2Cl)o1,-103*,8,1%,11%
Cc1ccc(NC(=S)NCCc2c[nH]c3ccccc23)cc1,6,4,u,25µM*
COc1ccc(C2C(C(=O)N3CCC(C)CC3)c3ccccc3C(=O)N2C)cc1 (configuration not stated),-86*,-15,1%,x
CCCOC(=O)Nc1cccc(C(C)=O)c1,-100*,-1,1%,x
N=c1n(CCN2CCCC2)c2ccccc2n1CC(O)c1ccco1 (configuration not stated),-92*,0,10%,56%
Cc1ccc(C(=O)ONc2ccc(N=O)cc2)cc1,-117*,0,-1%,-1%
Nc1nc(SCC(=O)Nc2ccc(Oc3ccccc3)cc2)n[nH]1,u,x,-2%,x
CCOc1ccc(NC(=O)c2ccccc2OC)cc1,u,u,-9%,-7%

# Screens from PubChem BioAssay.
